Measured values as given in ChEMBL document CHEMBL4513216, “Probing the Open Global Health Chemical Diversity Library for Multistage-Active Starting Points for Next-Generation Antimalarials” (ACS Infect Dis, 2020).
Among all 69,000 compounds or so, about 8,600 (12%) showed an effect of 50% or more. For the sample, strong results were picked, then their nearest neighbours and some compounds at random.

Test system: Plasmodium berghei
Assay: Screen against P. berghei liver stage (PbLuc), transformed with Luciferase, at 10uM
Format: functional, HepG2
Conditions: tested at 10 uM

Row | Structure (SMILES) | INHIBITION [%]
1 | Cc1cc(OC(F)F)c(C(=O)N2CCC(CN(C)C)CC2)s1 | -9.44
2 | c1cc(CN2CCC(c3ccc4c(c3)OCO4)CC2)ccn1 | 12.515
3 | O=C(CN1CCOc2ccccc2C1)NCc1cc2n(n1)CCNC2 | 21.7
4 | CC(C)c1nc(CS(=O)(=O)Cc2noc(C3CC3)n2)cs1 | 47.6
5 | CC(C)c1ncc(CN2CCC(c3n[nH]cc3C(=O)N(C)C)C2)cn1 (centres undefined) | 10.9
6 | COC(=O)C1C=CCN1C(=O)c1cc(COc2ccccc2)[nH]n1 (centres undefined) | 9.41
7 | c1c(CN2CCCC2)nc2n1CCNC2 | 33.4
8 | COc1ccc(-c2ccnc3nc(N4CCCC4)[nH]c(=O)c23)cc1OC | 40
9 | Fc1ccc(C2CCCN2Cc2nc(Cc3ccccc3F)no2)cc1 (centres undefined) | 25.8
10 | Cc1ccc(-c2noc([C@@H]3C[C@H](NC(=O)NC(C)C)CN3C)n2)cc1 | 23
11 | CNC(=O)c1cccnc1NCc1ccc(-n2cccn2)cc1 | 26.4
12 | Cn1c(=O)oc2ccc(NC(=O)N3CCOCC3)cc21 | 53.9
13 | CCNc1cc2c(nn1)CCN(C(=O)c1ccsc1)C2 | 37.8
14 | Cc1cc(=O)n(C)cc1NC(=O)Cc1ccc(C(F)(F)F)cc1 | 11.7
15 | COCc1ccccc1CNc1nnc(C)c(C)c1C#N | 22.9
16 | Cc1cc2n(n1)CC(CNCc1cc(C)on1)CN2 (centres undefined) | 26.8
17 | CCOc1ccnc(N2CCN(C(=O)c3cn[nH]c3C)CC2)n1 | -11.4
18 | Cn1cnnc1CNC(=O)c1ccc(Br)cc1O | -48.5
19 | O=C1CCc2cc(C(=O)NCc3ccc(Cl)s3)ccc2N1 | -28.6
20 | CN(C)C[C@H]1OC[C@@H]2CN(C(=O)NCc3cccc(F)c3)CC[C@@H]21 | 24.9
21 | CCOC1COC2(CCN(Cc3ccco3)CC2)C1 (centres undefined) | -2.35
22 | CCc1ccc(CN2C[C@@H]3OCCN(c4ccnc(N(C)C)n4)[C@@H]3C2)o1 | 85.1
23 | CCc1nnc2n1CCN(Cc1ccc3c(c1)OCCO3)C2 | 18.9

Row | Structure (SMILES) | INHIBITION [%]
24 | Cc1cccc(C2(CNC(=O)CCN3C(=O)CCC3=O)CCCC2)c1 | 36.4
25 | CCSc1cc(C(=O)NCc2ccc(C(=O)NC)cc2)ccn1 | 76.5
26 | Cc1oc(-c2nc(C#N)c(NC(C)(C)C)o2)cc1S(=O)(=O)N1CCCC1 | 40.1
27 | O=C(COc1ccc(Cl)cc1)N1CCN(c2cnccn2)CC1 | -126
28 | c1nc(N2CCOC(Cn3cncn3)C2)c2sccc2n1 (centres undefined) | 49.4
29 | Fc1cccc(CN2CCC(c3noc(-c4cnccn4)n3)CC2)c1F | -11.4
30 | CN(Cc1cccc2ncccc12)C(=O)CCC(F)(F)F | 19.7
31 | Cc1nnc(SCC(=O)N2C[C@@H]3CC[C@H]2CN(c2ncccn2)C3)[nH]1 | 19.4
32 | CN1[C@@H]2CC[C@H]1CN(c1nc(-c3ccncc3)nc3c1cnn3C)CC2 | 71.3
33 | CS(=O)(=O)c1ccc(C(=O)NCc2nc3cc(F)ccc3[nH]2)cc1 | 52.2
34 | CC(C)N1CCC(C(=O)N(C)C(C)c2ccon2)CC1 (centres undefined) | 1.94
35 | CCCn1cc(NC(=O)c2cccc(CN3CC[C@H](O)C3)c2)nn1 | 65.6
36 | CN(c1nc(Cn2cnccc2=O)cs1)C1CC1 | 55.5
37 | CC(C)c1cc(NCC2(N(C)C)CCCC2)ncn1 | 49.9
38 | CCNC(=O)c1ccoc1CN1c2ccccc2CC1C (centres undefined) | -3.19
39 | CC(=O)Nc1nc(C2CCN(C(=O)Cc3ccccc3)CC2)cs1 | 0.301
40 | Cc1cc(-c2ccc(=O)n(CCNC(=O)C3CC3)n2)c(C)o1 | -21.2
41 | COc1cc(NCc2ccccc2-n2cncn2)nc(N)n1 | -2.43
42 | COCC(=O)N1CCCC(c2nc(N(C)C)ncc2-c2ccccc2)C1 (centres undefined) | 42.5
43 | Cc1ccc(C(=O)N2C[C@H]3CCC[C@@]3(COCc3ccncc3)C2)cn1 | 43.9
44 | CC(C)NC(=O)CCN1CCC(C(=O)c2cc(F)ccc2F)CC1 | 69.3
45 | c1ccc(-c2nc(CN3CCOC(Cn4cccn4)C3)co2)cc1 (centres undefined) | 22.3
46 | CCC(NC1CCN(C(=O)c2ccccc2)CC1)c1cccs1 (centres undefined) | 7.22

Row | Structure (SMILES) | INHIBITION [%]
47 | CNC(=O)[C@H]1C[C@@H]2CCN(CCc3ccccc3)C[C@@H]2O1 | 18.3
48 | CNc1nc(C2CCCN(C(=O)C(C)C)C2)nc2c1CN(C)CC2 (centres undefined) | 12.3
49 | CC1Cc2cc(-c3cncn3CC(=O)NC(C)(C)C)ccc2N1C (centres undefined) | 52
50 | O=C(c1cnccn1)N1C[C@@H](OCc2cccnc2)[C@H]2OCCC[C@H]21 | 14.6
51 | COc1ccc(Br)cc1SCCCS(C)(=O)=O | 12.8
52 | Cc1ccc([C@]2(O)CC[C@H]3CN(Cc4ccncc4)C[C@H]32)nc1 | 66.4
53 | Cc1cc(N2C[C@H](NC(=O)C3(C#N)CCOCC3)[C@@H](C(C)C)C2)ccn1 | 30.7
54 | Cn1cc(CN2CCc3onc(C(=O)Nc4cccnc4)c3C2)cn1 | 43.4
55 | COc1ccccc1OCc1cc(C(=O)NC[C@@H]2CCCN2)n[nH]1 | 82.9
56 | COc1cccc(CN2CCC(c3nn(CCN)c4nccnc34)C2)c1 (centres undefined) | 7.52
57 | CCN(c1ccc(C(=O)N2CCC(C(N)=O)CC2)cc1)S(=O)(=O)CC | 47.3
58 | O=C(c1ccsc1)N1CCc2c(COCC3CC3)cncc2C1 | 39.8
59 | Cc1nc2cc(CNC(=O)C3CC(=O)N(C4CCCC4)C3)ccc2n1C (centres undefined) | 53.7
60 | COc1cccc2c(=O)n(C3CCNCC3)cnc12 | 57.3
61 | CN(C1CCN(c2ccccn2)CC1)S(=O)(=O)c1ccccc1F | 21.5
62 | CSc1cc2c(cc1NC(=O)NCCn1ccnc1)OCCO2 | 64.6
63 | CCCc1n[nH]c(C2CN(CCS(=O)(=O)CC)CCO2)n1 (centres undefined) | 44.1
64 | CC(C)(C)Nc1c(C2CCN(C(=O)C3CC3)CC2)nc2ccccn12 | 26.355
65 | Cc1nc(CN2CCCC2Cn2cccn2)nc2ccccc12 (centres undefined) | 27.6
66 | CN1CCOC(CN(C(=O)CC2CCCC2)c2nccs2)C1 (centres undefined) | 55.5
67 | N#Cc1cccc(CS(=O)(=O)NCC(O)Cc2ccccc2)c1 (centres undefined) | 30.8
68 | Cc1cccc(C(=O)Oc2cc(=O)n3cccc(C)c3n2)c1 | -51.1
69 | Cc1ccc2c(n1)N(CCN(C)C)CCN(C(=O)c1cccs1)C2 | 74.2
